From the supplement of paper PMC10849652
Of roughly 7,900 targets only a part is listed; those with a hit were picked by preference. About 0.6% of all pairs of compound and target were hits. Values without a mark were called inactive.

What was measured:
Assay in all cases: log2 fold change, soluble protein after heating vs DMSO (PISA); higher = thermal stabilisation; K562 cells, 10 uM, 30 min; active = over 0.2 and 3.5 SD of the protein, either way, in both replicates (recomputed)
[1] = compound: CC1=C(C=C(C=C1)NC(=O)C2=CC(=CC=C2)C(C)(C)C#N)NC3=CC4=C(C=C3)N=CN(C4=O)C
Method in brief: (§1)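 K562 cells at 2×10^6 cells/mL were treated for 30 min with 10 μM compound, and aliquots were heated for 3 min over 48°C-58°C before pooling. Extraction used PBS with 0.5% NP-40 at 4°C, and soluble protein was the supernatant after 21,000xg for 90 min, measured by TMTpro 16plex LC-MS/MS with channel sums equalised. Thermal stability values, relative to control samples and from duplicates, are log2 fold changes.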

[2] = compound: CC1=C(C=C(C=C1)NC(=O)C2=CC(=CC=C2)N(C)C)NC(=O)C3=CC=C(C=C3)O
Method in brief: as §1

[3] = compound: CC1=CC=C(C=C1)SC2=C3C=C(SC3=CN=C2)C(=O)N
Method in brief: as §1

[4] = compound: CC1=NC(=CC=C1)C2=C(N=C(N2)C(C)(C)C)C3=CC4=NC=CN=C4C=C3
Method in brief: as §1

Nexturastat A = compound: CCCCN(Cc1ccc(C(=O)NO)cc1)C(=O)Nc1ccccc1 [Nexturastat A]
Method in brief: as §1

[5] = compound: CCCS(=O)(=O)Nc1ccc(F)c(C(=O)c2c[nH]c3ncc(Cl)cc23)c1F
Method in brief: as §1

[6] = compound: CCCc1cc(C)[nH]c(=O)c1CNC(=O)c1cc(-c2ccnc(N3CCN(C)CC3)c2)cc2c1cnn2C(C)C
Method in brief: as §1

givinostat = compound: CCN(CC)Cc1ccc2cc(COC(=O)Nc3ccc(C(=O)NO)cc3)ccc2c1 [givinostat]
Method in brief: as §1

barasertib = compound: CCN(CCCOc1ccc2c(Nc3cc(CC(=O)Nc4cccc(F)c4)[nH]n3)ncnc2c1)CCOP(=O)(O)O [barasertib]
Method in brief: as §1

vemurafenib = compound: CCCS(=O)(=O)Nc1ccc(F)c(C(=O)c2c[nH]c3ncc(-c4ccc(Cl)cc4)cc23)c1F [vemurafenib]
Method in brief: as §1

LRBA, A0A494BZW2
log2 fold change [1]: -0.082 | log2 fold change [2]: 0.06 | log2 fold change [3]: -0.048 | log2 fold change [4]: 0.078 | log2 fold change (Nexturastat A): -0.264 | log2 fold change [5]: 0.272 | log2 fold change [6]: 0.038 | log2 fold change (givinostat): 0.264 | log2 fold change (barasertib): 0.026

MFSD11 (UniProt O43934)
log2 fold change [1]: -0.171 | log2 fold change [3]: 0.038 | log2 fold change [4]: 0.013 | log2 fold change (Nexturastat A): -0.097 | log2 fold change (vemurafenib): -0.012 | log2 fold change [5]: 0.039 | log2 fold change [6]: -0.02 | log2 fold change (barasertib): 0.013

MFSD1 isoform 6 (UniProt Q9H3U5)
UniProt Q9H3U5, sequence (Q9H3U5 whole entry, looked up): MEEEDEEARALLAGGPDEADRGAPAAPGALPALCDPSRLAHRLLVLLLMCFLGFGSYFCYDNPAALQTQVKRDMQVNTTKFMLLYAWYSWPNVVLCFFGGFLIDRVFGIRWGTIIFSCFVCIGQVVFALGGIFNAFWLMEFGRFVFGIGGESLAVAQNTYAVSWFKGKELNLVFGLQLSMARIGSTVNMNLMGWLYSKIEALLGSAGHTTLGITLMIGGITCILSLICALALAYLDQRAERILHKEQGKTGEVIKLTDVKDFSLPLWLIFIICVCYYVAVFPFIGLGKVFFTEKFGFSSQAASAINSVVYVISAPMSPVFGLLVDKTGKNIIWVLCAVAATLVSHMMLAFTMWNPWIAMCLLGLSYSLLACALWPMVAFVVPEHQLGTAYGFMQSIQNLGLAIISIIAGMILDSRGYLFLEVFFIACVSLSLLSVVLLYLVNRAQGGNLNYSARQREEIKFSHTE
log2 fold change [1]: 0.056 | log2 fold change [2]: -0.008 | log2 fold change [3]: -0.046 | log2 fold change (Nexturastat A): -0.106 | log2 fold change (vemurafenib): -0.053 | log2 fold change [5]: -0.059 | log2 fold change [6]: 0.021 | log2 fold change (givinostat): 0.008 | log2 fold change (barasertib): 0.041

MAP4 isoform 5 (UniProt P27816)
log2 fold change [1]: 0.013 | log2 fold change [2]: 0.055 | log2 fold change [3]: -0.173 | log2 fold change (Nexturastat A): 0.105 | log2 fold change [5]: -0.01 | log2 fold change [6]: -0.161 | log2 fold change (givinostat): -0.028 | log2 fold change (barasertib): -0.114

LPIN3 isoform 2 (UniProt Q9BQK8)
log2 fold change [1]: -0.152 | log2 fold change [2]: 0.005 | log2 fold change [3]: -0.04 | log2 fold change (Nexturastat A): -0.014 | log2 fold change (vemurafenib): -0.001 | log2 fold change [5]: -0.069 | log2 fold change [6]: -0.014 | log2 fold change (givinostat): -0.006 | log2 fold change (barasertib): -0.054

MFSD12 isoform 3 (UniProt Q6NUT3)
log2 fold change [1]: 0.115 | log2 fold change (givinostat): -0.022

MAGEA8 (UniProt P43361)
log2 fold change [2]: 0.009 | log2 fold change [3]: 0.02 | log2 fold change [4]: 0.072 | log2 fold change (vemurafenib): 0.031 | log2 fold change [5]: 0.197 | log2 fold change (givinostat): 0.034 | log2 fold change (barasertib): -0.123

ITPRID2 (UniProt P28290)
log2 fold change [2]: -0.003 | log2 fold change [3]: -0.103 | log2 fold change [4]: -0.065 | log2 fold change (Nexturastat A): -0.188 | log2 fold change (vemurafenib): -0.125 | log2 fold change [5]: -0.097 | log2 fold change (givinostat): 0.213

KXD1 (UniProt Q9BQD3)
UniProt Q9BQD3, sequence (Q9BQD3 whole entry, looked up): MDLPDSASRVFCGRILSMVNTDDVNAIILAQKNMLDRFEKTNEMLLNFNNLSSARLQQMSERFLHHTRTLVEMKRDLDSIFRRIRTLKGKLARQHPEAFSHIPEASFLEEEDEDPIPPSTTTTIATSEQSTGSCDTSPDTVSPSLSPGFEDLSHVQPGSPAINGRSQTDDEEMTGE
log2 fold change [2]: -0.025 | log2 fold change [3]: 0 | log2 fold change (Nexturastat A): -0.223 | log2 fold change (vemurafenib): 0.092 | log2 fold change [5]: 0.059 | log2 fold change [6]: 0.072 | log2 fold change (givinostat): 0.094 | log2 fold change (barasertib): -0.021

LEPROT (UniProt O15243)
log2 fold change (Nexturastat A): -0.02 | log2 fold change [6]: -0.12 | log2 fold change (givinostat): -0.467

LSR isoform 3 (UniProt Q86X29)
log2 fold change [1]: -0.232 | log2 fold change [3]: 0.04 | log2 fold change [5]: 0.158 | log2 fold change [6]: -0.081

KCNK5 (UniProt O95279)
log2 fold change [1]: -0.114 | log2 fold change [3]: 0.195 | log2 fold change [4]: 0.084 | log2 fold change (Nexturastat A): 0.106 | log2 fold change [5]: 0.1 | log2 fold change [6]: 0.157 | log2 fold change (givinostat): -0.319 | log2 fold change (barasertib): 0.097

MAPRE3 isoform 2 (UniProt Q9UPY8)
log2 fold change [3]: -0.075 | log2 fold change [4]: -0.065 | log2 fold change [5]: 0.029

IPP (UniProt Q9Y573)
log2 fold change (barasertib): -0.139

KIF21A (UniProt H0YI78)
log2 fold change [2]: -0.001 | log2 fold change (givinostat): 0.447

LGALS8 isoform 2 (UniProt O00214)
log2 fold change [1]: 0.01 | log2 fold change [4]: -0.228 | log2 fold change (Nexturastat A): 0.288 | log2 fold change (vemurafenib): -0.013 | log2 fold change [6]: -0.062 | log2 fold change (givinostat): 0.072 | log2 fold change (barasertib): 0.13

LSR (UniProt M0QZL9)
log2 fold change [1]: -0.324 | log2 fold change (Nexturastat A): -0.157 | log2 fold change (vemurafenib): 0.024

MAP2K5 (UniProt Q13163)
log2 fold change [2]: -0.085 | log2 fold change [4]: 0.017

LAMP2 isoform 2 (UniProt P13473)
UniProt P13473, sequence (P13473 whole entry, looked up): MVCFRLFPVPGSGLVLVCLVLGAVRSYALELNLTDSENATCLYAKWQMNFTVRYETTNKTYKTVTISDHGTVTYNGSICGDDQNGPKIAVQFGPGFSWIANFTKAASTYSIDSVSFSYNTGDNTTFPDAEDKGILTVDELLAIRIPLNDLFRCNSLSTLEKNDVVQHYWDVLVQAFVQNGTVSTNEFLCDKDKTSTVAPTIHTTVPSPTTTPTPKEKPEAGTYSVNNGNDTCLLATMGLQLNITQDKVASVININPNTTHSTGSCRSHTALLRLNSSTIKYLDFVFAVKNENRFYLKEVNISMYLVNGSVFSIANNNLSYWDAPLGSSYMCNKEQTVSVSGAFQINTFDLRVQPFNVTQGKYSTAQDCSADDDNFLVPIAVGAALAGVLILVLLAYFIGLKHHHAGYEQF
log2 fold change [3]: -0.07 | log2 fold change [4]: 0.003 | log2 fold change (Nexturastat A): -0.015 | log2 fold change (vemurafenib): -0.082 | log2 fold change [5]: -0.093 | log2 fold change [6]: -0.071 | log2 fold change (givinostat): -0.158 | log2 fold change (barasertib): 0

ILF3 (UniProt Q12906)
log2 fold change [1]: 0.106 | log2 fold change [4]: -0.177 | log2 fold change (Nexturastat A): 0.347 | log2 fold change [6]: -0.232 | log2 fold change (barasertib): -0.241

MCOLN3 (UniProt Q8TDD5)
UniProt Q8TDD5, sequence (Q8TDD5 whole entry, looked up): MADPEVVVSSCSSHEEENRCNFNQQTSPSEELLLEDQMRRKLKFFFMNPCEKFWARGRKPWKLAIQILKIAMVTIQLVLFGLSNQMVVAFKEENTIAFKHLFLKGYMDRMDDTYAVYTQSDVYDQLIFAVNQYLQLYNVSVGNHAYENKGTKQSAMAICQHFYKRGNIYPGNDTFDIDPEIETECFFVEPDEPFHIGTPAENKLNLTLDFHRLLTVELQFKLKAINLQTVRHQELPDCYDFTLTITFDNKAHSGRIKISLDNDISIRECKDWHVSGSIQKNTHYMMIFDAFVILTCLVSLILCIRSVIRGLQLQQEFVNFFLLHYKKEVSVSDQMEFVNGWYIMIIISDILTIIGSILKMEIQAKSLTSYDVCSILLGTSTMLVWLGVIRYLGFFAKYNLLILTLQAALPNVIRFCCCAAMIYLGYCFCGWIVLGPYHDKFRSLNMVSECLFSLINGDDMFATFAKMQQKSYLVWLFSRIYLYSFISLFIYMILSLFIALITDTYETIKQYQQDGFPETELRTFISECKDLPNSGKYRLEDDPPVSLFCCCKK
log2 fold change [2]: 0.013 | log2 fold change [3]: 0.15 | log2 fold change [5]: 0.014 | log2 fold change [6]: -0.481 | log2 fold change (givinostat): 0.221 | log2 fold change (barasertib): -0.171

MAPK7 (UniProt Q13164)
log2 fold change [4]: -0.169 | log2 fold change (Nexturastat A): 0.275

LRRCC1 (UniProt Q9C099)
log2 fold change [2]: 0.039

MED29 (UniProt Q9NX70)
log2 fold change [3]: -0.075 | log2 fold change [5]: 0.131 | log2 fold change [6]: 0.025 | log2 fold change (givinostat): -0.076

ING5 (UniProt Q8WYH8)
log2 fold change [3]: 0.058 | log2 fold change [4]: -0.052 | log2 fold change [5]: -0.011 | log2 fold change [6]: -0.237 | log2 fold change (givinostat): 0.316

MAGED1 isoform 2 (UniProt Q9Y5V3)
log2 fold change [1]: 0.003 | log2 fold change [3]: 0.1 | log2 fold change (Nexturastat A): 0.608 (active) | log2 fold change (vemurafenib): -0.236 | log2 fold change [5]: 0.198 | log2 fold change (givinostat): 0.006

MELK (UniProt Q14680)
UniProt Q14680, sequence (Q14680 whole entry, looked up): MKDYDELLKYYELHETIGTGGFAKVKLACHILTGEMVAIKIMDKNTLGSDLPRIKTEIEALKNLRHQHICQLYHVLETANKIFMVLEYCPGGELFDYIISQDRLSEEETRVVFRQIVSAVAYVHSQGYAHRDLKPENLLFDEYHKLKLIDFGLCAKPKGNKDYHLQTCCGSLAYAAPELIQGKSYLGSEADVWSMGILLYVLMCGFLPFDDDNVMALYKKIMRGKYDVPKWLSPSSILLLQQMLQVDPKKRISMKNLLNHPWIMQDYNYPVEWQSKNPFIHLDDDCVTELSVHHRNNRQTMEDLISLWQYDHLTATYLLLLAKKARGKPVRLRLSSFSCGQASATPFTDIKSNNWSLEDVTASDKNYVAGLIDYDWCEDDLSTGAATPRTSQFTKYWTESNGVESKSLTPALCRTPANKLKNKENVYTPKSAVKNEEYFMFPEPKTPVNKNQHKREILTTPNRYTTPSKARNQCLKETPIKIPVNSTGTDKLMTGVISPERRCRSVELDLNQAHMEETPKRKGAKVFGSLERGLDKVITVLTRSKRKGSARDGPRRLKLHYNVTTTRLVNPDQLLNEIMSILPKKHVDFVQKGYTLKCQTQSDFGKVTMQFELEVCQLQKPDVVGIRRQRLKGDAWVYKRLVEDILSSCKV
log2 fold change [1]: -0.026 | log2 fold change [3]: 0.111 | log2 fold change [4]: -0.015 | log2 fold change (Nexturastat A): 0.134 | log2 fold change [5]: 0.02 | log2 fold change (givinostat): -0.023 | log2 fold change (barasertib): 0.048

LDLRAP1 (UniProt Q5SW96)
log2 fold change [2]: -0.028 | log2 fold change [4]: -0.102 | log2 fold change (givinostat): 0.284 | log2 fold change (barasertib): 0.146

KIZ (UniProt Q2M2Z5)
log2 fold change [2]: 0.057 | log2 fold change [3]: 0.003 | log2 fold change [4]: -0.068 | log2 fold change [5]: -0.181

MBLAC1 (UniProt A4D2B0)
log2 fold change [2]: 0.079 | log2 fold change [3]: -0.093 | log2 fold change [4]: -0.098 | log2 fold change (vemurafenib): 0.029 | log2 fold change [5]: -0.008 | log2 fold change [6]: 0.059 | log2 fold change (givinostat): -0.04 | log2 fold change (barasertib): -0.016

MFAP3 (UniProt P55082)
UniProt P55082, sequence (P55082 whole entry, looked up): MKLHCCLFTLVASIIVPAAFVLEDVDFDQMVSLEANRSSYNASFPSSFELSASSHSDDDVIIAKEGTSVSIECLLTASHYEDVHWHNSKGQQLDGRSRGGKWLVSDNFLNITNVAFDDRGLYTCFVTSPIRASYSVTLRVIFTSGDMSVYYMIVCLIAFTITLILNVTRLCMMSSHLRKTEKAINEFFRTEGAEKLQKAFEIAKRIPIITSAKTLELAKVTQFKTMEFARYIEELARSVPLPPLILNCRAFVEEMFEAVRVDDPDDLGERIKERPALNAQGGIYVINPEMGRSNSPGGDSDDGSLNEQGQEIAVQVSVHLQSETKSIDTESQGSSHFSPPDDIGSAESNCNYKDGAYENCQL
log2 fold change [1]: 0.038 | log2 fold change (Nexturastat A): 0.11 | log2 fold change (vemurafenib): -0.115 | log2 fold change (barasertib): 0.05

MAP4K2 (UniProt Q12851)
log2 fold change [1]: -0.034 | log2 fold change [3]: 0.079 | log2 fold change [4]: 0.094 | log2 fold change [5]: 0.043 | log2 fold change (barasertib): 0.218

LRRFIP1 isoform 4 (UniProt Q32MZ4)
log2 fold change [4]: 0.186 | log2 fold change (Nexturastat A): -0.077 | log2 fold change (givinostat): 0.011

LOX (UniProt P28300)
log2 fold change [6]: -0.269 | log2 fold change (givinostat): 0.087 | log2 fold change (barasertib): -0.129

IKZF1 (UniProt R9R4D9)
log2 fold change [3]: -0.116 | log2 fold change [4]: 0.026 | log2 fold change [5]: 0.033

MAPK11 (UniProt Q15759)
log2 fold change [2]: 0.094 | log2 fold change [4]: 0.045 | log2 fold change (givinostat): 0.131

LIN52 (UniProt Q52LA3)
log2 fold change [6]: 0.123

MGRN1 isoform 2 (UniProt O60291)
UniProt O60291, sequence (O60291 whole entry, looked up): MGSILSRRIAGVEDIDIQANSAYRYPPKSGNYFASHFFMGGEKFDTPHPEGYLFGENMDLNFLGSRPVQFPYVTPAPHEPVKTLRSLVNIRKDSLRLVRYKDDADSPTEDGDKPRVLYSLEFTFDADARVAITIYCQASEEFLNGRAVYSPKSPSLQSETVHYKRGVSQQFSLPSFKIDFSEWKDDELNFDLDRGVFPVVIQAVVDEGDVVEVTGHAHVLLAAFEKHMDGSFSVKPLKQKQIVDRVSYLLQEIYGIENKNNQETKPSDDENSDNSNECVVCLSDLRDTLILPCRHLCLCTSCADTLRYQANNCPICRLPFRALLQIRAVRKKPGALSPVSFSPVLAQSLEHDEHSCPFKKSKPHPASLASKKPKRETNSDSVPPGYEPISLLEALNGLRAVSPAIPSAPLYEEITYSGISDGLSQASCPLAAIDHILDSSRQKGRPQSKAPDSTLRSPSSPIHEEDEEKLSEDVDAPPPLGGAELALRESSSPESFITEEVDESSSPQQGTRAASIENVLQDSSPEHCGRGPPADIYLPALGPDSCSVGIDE
log2 fold change [2]: -0.059 | log2 fold change [3]: 0.021 | log2 fold change [4]: -0.02 | log2 fold change [5]: -0.307 | log2 fold change (givinostat): 0.012 | log2 fold change (barasertib): 0

MAP4K4 isoform 6 (UniProt O95819)
UniProt O95819, sequence (O95819 whole entry, looked up): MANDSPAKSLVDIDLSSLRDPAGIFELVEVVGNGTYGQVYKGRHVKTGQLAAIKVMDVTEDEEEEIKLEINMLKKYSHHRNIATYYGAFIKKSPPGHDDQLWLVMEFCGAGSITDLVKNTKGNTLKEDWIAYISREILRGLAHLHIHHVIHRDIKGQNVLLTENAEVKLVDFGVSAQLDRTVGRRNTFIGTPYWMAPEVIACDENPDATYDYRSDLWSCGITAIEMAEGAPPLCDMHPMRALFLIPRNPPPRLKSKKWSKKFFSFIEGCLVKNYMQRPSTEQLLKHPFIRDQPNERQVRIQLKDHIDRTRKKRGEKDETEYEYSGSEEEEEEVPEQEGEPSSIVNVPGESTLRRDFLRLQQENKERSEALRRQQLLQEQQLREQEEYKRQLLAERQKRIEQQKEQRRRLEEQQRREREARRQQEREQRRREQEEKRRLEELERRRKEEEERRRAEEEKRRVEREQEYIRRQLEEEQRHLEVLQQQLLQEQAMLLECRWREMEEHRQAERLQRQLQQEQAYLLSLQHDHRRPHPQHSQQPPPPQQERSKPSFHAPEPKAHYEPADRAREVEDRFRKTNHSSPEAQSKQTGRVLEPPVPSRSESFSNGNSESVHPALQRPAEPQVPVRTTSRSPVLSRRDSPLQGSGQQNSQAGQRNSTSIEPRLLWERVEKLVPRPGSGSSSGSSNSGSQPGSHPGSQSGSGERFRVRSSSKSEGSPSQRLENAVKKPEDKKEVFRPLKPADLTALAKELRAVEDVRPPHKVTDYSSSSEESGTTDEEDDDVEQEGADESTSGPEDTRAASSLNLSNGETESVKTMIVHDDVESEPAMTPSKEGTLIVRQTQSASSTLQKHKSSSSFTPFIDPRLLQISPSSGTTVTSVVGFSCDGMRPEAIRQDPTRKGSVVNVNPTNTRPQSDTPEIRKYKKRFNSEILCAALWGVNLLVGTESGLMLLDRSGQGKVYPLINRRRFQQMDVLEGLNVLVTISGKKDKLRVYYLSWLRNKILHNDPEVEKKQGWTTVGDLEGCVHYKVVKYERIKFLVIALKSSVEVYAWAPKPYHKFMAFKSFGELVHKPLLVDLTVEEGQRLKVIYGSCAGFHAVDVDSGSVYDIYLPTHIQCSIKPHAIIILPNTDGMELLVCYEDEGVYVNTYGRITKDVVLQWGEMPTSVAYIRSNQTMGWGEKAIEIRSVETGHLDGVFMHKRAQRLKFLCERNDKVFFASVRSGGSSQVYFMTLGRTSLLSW
log2 fold change [1]: -0.031 | log2 fold change (vemurafenib): -0.052 | log2 fold change [6]: 0.393

LAPTM4B (UniProt Q86VI4)
log2 fold change [1]: 0 | log2 fold change [6]: -0.228 | log2 fold change (givinostat): 0.128 | log2 fold change (barasertib): 0.002

KIF1B isoform 3 (UniProt O60333)
log2 fold change (vemurafenib): -0.244 | log2 fold change [6]: -0.006

MARCHF3 (UniProt Q86UD3)
log2 fold change [1]: 0.001 | log2 fold change [3]: -0.008 | log2 fold change (Nexturastat A): 0.081 | log2 fold change [5]: -0.01 | log2 fold change (barasertib): 0.025

IGFBP6 (UniProt P24592)
log2 fold change [2]: 0.03 | log2 fold change (vemurafenib): 0.189

MFSD8 (UniProt Q8NHS3)
UniProt Q8NHS3, sequence (Q8NHS3 whole entry, looked up): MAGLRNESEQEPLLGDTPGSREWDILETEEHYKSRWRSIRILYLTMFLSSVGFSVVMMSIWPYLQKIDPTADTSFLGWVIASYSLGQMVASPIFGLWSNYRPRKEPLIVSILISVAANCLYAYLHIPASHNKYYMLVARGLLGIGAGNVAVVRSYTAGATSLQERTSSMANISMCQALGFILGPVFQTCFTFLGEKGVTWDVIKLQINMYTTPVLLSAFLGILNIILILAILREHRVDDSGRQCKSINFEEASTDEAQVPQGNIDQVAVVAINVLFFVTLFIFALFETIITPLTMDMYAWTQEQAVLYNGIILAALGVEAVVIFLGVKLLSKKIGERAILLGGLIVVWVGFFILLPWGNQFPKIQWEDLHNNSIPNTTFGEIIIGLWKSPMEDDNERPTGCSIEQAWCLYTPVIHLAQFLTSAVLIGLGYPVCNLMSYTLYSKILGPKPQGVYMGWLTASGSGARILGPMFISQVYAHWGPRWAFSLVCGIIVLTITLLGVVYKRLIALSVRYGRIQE
log2 fold change [2]: -0.026 | log2 fold change [3]: 0.113 | log2 fold change [4]: 0.011 | log2 fold change (Nexturastat A): -0.004 | log2 fold change (vemurafenib): 0.045 | log2 fold change [5]: 0.151 | log2 fold change [6]: -0.046 | log2 fold change (givinostat): 0.034 | log2 fold change (barasertib): -0.062
